We go through twelve compounds from ChEMBL document CHEMBL3988442, “University of Dundee, Small-Polar-MMV Screening Library” (2021).

For part of these data: Measured potencies and affinities stand elsewhere.

What all share (set-up): scale not given: direction of the effect not stated beside the values
The target in assay [1] is Protein translocase subunit SecA (Escherichia coli (strain K12)) (UniProt P10408). Put plainly: Assay to Identify E. coli SecA ATPase Inhibitors. Type of assay: functional. The conditions noted are these: 30 µM.
Sequence of Protein translocase subunit SecA (Escherichia coli (strain K12)) (P10408 whole entry): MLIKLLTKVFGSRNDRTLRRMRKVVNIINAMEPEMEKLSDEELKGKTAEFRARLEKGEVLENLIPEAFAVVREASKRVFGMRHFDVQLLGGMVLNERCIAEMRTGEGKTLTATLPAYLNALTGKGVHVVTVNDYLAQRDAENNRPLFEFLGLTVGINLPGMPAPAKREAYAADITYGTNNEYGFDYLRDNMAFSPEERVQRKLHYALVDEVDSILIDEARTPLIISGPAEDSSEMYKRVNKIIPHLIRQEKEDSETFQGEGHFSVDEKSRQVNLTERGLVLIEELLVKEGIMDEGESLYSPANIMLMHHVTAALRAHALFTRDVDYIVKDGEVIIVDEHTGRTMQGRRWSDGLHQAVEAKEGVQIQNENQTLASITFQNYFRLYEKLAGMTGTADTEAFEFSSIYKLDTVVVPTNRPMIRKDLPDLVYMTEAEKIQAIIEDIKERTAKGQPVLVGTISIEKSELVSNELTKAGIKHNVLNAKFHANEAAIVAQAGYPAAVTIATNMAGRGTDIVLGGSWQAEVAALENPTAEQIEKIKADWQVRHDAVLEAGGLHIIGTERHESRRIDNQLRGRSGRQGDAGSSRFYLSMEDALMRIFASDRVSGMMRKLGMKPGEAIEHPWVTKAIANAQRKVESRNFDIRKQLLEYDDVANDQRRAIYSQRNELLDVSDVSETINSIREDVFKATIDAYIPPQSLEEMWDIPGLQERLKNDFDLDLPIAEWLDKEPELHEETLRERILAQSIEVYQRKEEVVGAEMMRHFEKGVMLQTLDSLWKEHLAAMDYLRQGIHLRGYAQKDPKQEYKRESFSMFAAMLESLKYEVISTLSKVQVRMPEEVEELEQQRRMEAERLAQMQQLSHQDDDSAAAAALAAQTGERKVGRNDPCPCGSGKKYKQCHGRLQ
In assay [2] the target is T1, Ubiquitin-activating enzyme e1, putative (Leishmania donovani (strain BPK282A1)) (UniProt E9BSI1).
T1 sequence (whole entry): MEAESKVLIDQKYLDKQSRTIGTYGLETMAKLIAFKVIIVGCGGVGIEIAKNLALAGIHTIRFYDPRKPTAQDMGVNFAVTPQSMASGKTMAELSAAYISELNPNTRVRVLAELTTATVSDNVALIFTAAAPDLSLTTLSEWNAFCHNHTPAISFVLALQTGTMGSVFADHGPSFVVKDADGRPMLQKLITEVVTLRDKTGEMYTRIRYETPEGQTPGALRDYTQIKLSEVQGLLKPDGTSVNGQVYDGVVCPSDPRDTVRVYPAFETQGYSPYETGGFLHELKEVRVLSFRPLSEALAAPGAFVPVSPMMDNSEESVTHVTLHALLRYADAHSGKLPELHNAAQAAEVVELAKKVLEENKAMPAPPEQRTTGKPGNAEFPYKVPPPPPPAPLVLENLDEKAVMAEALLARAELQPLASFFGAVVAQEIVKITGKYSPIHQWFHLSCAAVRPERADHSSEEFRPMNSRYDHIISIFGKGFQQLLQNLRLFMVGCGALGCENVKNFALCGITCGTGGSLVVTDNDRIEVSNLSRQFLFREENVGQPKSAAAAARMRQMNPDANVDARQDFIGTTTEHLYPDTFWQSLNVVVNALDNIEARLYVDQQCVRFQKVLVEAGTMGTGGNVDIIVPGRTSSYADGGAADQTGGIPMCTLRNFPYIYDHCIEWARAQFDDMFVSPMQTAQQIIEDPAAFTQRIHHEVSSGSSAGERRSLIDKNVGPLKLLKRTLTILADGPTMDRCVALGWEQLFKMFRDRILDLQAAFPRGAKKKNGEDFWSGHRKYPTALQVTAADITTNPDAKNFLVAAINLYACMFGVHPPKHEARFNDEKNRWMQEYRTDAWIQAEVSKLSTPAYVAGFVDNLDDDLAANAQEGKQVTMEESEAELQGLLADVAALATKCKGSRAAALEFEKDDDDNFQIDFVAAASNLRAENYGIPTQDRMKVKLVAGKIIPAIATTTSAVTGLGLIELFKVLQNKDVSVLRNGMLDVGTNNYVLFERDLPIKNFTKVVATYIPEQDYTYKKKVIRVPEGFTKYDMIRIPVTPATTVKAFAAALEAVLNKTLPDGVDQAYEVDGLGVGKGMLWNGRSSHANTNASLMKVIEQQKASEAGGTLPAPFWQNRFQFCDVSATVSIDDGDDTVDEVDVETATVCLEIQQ
Put plainly: Leishmania donovani Ubiquitin Activating Enzyme (LdE1). Type of assay: functional. To be noted: 30 µM.

Assay [3] concerns the target Sialic acid-binding Ig-like lectin 9 (Homo sapiens) (UniProt Q9Y336). Put plainly: Hs-Siglec9 ALPHAscreen SOP 20170721. To be noted: 10 µM. (In general: In Alpha technology, singlet oxygen from a donor bead excites a nearby acceptor bead.)
Assay [4] relates to Trypanosoma cruzi. The assay is described as follows: Trypanosoma cruzi phosphomannomutase and mannose-1-phosphate guanylyltransferase assay. Type of assay: functional. The conditions noted are these: 10 µM.
For assay [5], the target named is T2, Arginase-2, mitochondrial (Homo sapiens) (UniProt P78540).
T2 sequence (whole entry): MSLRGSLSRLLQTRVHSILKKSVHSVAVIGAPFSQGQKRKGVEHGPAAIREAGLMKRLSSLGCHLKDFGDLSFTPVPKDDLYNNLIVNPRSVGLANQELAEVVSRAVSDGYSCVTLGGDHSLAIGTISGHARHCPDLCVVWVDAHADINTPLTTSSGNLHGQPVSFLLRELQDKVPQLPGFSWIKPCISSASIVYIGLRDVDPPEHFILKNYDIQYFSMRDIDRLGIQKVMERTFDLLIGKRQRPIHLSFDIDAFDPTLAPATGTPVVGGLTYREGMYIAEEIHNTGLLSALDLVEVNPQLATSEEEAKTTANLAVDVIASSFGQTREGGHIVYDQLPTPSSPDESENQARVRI
The assay is described as follows: in vitro enzyme assay to detect the production of urea directly proportional to the activity of Arginase II. Further: in the data most compounds retested in dose-response had high values. Format: functional. The conditions noted are these: 33.3 µM.

For assay [6], the target named is T3, Proteasome subunit beta (Trypanosoma cruzi) (UniProt O96673).
T3 sequence (whole entry): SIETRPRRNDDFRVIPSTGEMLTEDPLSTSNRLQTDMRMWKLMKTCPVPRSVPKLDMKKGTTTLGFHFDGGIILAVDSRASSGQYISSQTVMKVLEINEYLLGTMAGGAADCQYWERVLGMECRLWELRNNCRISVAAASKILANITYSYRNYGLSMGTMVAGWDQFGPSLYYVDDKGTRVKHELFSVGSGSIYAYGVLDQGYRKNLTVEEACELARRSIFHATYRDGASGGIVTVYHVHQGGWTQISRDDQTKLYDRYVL
The assay is described as follows: Trypanosoma cruzi proteasome chymotrypsin-like activity (TcProtChymo) assay. Further: in the data most compounds retested in dose-response had high values. To be noted: 9.37 µM. Type of assay: functional.

Assay [7] is filed under the species Homo sapiens. Put plainly: To identify inhibition of the IFN signalling (Jak-Stat) pathway via expression of an eGFP reporter gene under the control of an IFN-stimulated response element (ISRE) containing MxA promoter. Type of assay: functional. To be noted: 30 µM. A general note: A reporter such as luciferase makes a cellular process visible.
The target in assay [8] is T4, Tyrosyl-tRNA synthetase, putative (Trypanosoma cruzi (strain CL Brener)) (UniProt Q4DSP6).
T4 sequence (whole entry): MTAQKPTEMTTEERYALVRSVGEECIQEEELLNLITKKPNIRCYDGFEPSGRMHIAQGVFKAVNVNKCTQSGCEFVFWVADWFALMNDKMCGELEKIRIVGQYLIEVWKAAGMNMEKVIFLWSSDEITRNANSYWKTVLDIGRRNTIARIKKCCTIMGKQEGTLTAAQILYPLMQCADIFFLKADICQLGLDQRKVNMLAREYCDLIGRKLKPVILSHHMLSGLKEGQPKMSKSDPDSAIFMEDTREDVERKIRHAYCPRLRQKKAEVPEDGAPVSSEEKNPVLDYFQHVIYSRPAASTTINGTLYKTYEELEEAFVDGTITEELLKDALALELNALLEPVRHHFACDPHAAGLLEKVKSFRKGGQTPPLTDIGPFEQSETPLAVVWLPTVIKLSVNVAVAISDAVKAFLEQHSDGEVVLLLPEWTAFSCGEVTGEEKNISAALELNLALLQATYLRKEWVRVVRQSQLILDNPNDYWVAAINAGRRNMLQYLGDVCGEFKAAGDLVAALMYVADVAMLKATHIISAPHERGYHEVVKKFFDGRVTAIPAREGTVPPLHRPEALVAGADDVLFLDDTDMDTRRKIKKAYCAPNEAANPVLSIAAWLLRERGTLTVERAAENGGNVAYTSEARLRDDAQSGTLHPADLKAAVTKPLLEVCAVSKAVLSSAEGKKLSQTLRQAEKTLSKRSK
Put plainly: Trypanosoma cruzi tyrosyl tRNA synthetase (TcYRS) _High Tyrosine SOP. Further: in the data most compounds retested in dose-response had high values. Format: functional. The conditions noted are these: 30 µM.

In assay [9] the target is T4, Tyrosyl-tRNA synthetase, putative (Trypanosoma cruzi (strain CL Brener)). The assay is described as follows: Trypanosoma cruzi tyrosyl tRNA synthetase (TcYRS) SOP. Type of assay: functional. To be noted: 30 µM.
For assay [10], the target named is Chromo domain-containing protein 1 (Saccharomyces cerevisiae (strain ATCC 204508 / S288c) (Baker's yeast)) (UniProt P32657). The assay is described as follows: ScCHD-1 Enzyme Inhibition Assay. Further: in the data most compounds retested in dose-response had high values. The conditions noted are these: 30 µM. Type of assay: functional.
Sequence of Chromo domain-containing protein 1 (Saccharomyces cerevisiae (strain ATCC 204508 / S288c) (Baker's yeast)) (P32657 whole entry, the tested form may be a part): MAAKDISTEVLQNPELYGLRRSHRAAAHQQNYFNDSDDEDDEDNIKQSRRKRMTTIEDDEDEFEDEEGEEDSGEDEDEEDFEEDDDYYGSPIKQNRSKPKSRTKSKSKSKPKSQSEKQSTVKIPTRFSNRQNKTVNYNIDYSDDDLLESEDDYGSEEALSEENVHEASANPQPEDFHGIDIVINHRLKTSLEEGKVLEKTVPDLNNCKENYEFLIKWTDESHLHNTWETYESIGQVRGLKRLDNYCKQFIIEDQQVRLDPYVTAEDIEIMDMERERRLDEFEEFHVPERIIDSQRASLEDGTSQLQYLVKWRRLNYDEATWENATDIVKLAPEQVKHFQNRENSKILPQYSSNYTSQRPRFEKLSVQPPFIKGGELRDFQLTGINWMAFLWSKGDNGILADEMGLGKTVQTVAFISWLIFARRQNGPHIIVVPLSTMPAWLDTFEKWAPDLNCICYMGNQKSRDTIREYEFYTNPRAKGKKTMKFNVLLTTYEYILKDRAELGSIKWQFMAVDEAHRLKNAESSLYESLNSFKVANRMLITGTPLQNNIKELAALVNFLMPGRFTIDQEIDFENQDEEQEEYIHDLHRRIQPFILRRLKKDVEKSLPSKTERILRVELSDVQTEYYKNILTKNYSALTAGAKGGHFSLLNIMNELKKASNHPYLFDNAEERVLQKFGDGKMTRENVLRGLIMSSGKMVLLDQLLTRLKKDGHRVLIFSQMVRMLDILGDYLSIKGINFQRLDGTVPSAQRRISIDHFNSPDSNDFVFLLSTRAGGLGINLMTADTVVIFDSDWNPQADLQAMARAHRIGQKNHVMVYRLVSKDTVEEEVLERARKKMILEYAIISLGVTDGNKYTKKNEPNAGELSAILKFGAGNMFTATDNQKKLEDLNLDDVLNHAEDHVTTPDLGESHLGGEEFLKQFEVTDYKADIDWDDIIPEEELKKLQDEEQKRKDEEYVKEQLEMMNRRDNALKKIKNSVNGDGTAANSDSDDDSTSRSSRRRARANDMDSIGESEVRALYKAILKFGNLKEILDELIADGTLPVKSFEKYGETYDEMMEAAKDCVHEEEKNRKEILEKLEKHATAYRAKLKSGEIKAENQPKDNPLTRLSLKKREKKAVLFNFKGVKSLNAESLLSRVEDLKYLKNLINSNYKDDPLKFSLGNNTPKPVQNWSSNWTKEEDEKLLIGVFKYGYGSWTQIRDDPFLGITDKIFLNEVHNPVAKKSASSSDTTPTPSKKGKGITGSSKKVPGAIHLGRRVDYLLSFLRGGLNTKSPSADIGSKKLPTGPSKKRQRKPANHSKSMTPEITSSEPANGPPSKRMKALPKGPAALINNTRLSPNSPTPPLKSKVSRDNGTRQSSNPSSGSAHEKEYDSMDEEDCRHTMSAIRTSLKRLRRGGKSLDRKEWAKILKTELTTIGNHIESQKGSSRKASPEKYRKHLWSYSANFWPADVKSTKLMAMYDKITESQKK

Sequence of Sialic acid-binding Ig-like lectin 9 (Homo sapiens) (Q9Y336 whole entry): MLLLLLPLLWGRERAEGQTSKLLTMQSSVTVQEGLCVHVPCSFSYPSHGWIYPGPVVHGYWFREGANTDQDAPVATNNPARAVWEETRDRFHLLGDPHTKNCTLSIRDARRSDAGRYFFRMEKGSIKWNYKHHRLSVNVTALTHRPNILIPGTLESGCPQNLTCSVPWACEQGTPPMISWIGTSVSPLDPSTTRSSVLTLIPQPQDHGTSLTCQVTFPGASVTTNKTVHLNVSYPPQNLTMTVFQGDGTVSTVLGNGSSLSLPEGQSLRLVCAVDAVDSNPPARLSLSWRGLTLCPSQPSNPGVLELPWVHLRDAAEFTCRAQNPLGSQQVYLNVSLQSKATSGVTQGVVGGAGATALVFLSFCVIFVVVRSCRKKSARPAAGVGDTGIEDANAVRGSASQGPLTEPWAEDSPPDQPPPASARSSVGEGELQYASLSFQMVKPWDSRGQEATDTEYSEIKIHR

Regarding `COc1cccc2c1OCC(C(=O)NC1CCN(S(C)(=O)=O)CC1)C2` (stereo not given), the Percent Effect in [1] is -2.9%; in [2], 16.2%; in assay [3], 3.48%; in [4], 3.59%; in [5], 12.2%; in [6] it was 18.7%. Moreover, the Percent Effect in assay [7] is 16.9%; in assay [8], 5.85%; in assay [9], 17.1%; in assay [10] it was 93.6%.
For `NC(=O)CN1CCC(C(=O)N2CCCC(OCc3cccnc3)C2)CC1` (stereo not given), the Percent Effect in assay [1] is -5.86%; in [2], 2.7%; in [3], 1.65%; in assay [4], -2.23%; in assay [5], -0.35%; in assay [6], 6.16%. For the same compound, the Percent Effect in [7] was 9.22%; in assay [8], 4.79%; in [9] it was 14.6%; in [10], 1.71%.
In the case of `COc1ccc(CN2CCN(C(C)=O)CC3(CC(=O)N(C)C3)C2)cc1` (stereo not given), the Percent Effect is -0.72% in assay [1]; 14.3% in assay [2]; 1.28% in assay [3]; -0.375% in assay [4]; 2.28% in assay [5]; 6.44% in assay [6]. In addition, the Percent Effect in [7] was 4.32%; in assay [8] it was 12.6%; in assay [9], 20%; in assay [10], -6.64%.
As for `CC1CN(c2ccc(CNC(=O)c3ccn(C)c(=O)c3)cn2)CCO1` (stereo not given), the Percent Effect in assay [1] is -4.46%; in assay [2], 16%; in assay [3] it was 0.777%; in assay [4], 1.61%; in assay [5], 5.32%; in assay [6], 7.72%. For the same compound, the Percent Effect is 6.29% in [7], 3.68% in assay [8], 15.4% in [9] and -8.09% in [10].
`CN(Cc1ccc2c(c1)OCCO2)C(=O)Cn1cccnc1=O`: the Percent Effect in assay [1] is -4.28%; in assay [2], 10.7%; in assay [3], -2.28%; in assay [4], 3.41%; in [5], 1.33%; in assay [6] it was 16%. Further, the Percent Effect in assay [7] is 6.87%; in assay [8], 6.84%; in assay [9] it was 12.8%; in assay [10] it was -8.2%.
With `CN1CCN(c2ncnc3c2c(C(=O)NC2CC2)c2ccccn23)CC1`, the Percent Effect in assay [1] was -0.824%; in assay [2] it was -6.49%; in assay [3], 1.78%; in assay [4] it was -5.16%; in [5], 3.24%; in assay [6], -2.56%. The Percent Effect in assay [7] was 0.0174%; in assay [8] it was -1.58%; in [9] it was 0%; in assay [10] it was -13.6%.
On to `Cn1ncc(C(=O)N2CCCC(n3cccn3)C2)c1C1CC1` (stereo not given), for which the Percent Effect is -4.48% in assay [1]; 10.7% in assay [2]; 0.531% in [3]; -3.61% in assay [4]; 3.1% in assay [5]; 11.6% in [6]. Further, the Percent Effect in assay [7] was 8.56%; in [8], 2.63%; in assay [9] it was 5.13%; in assay [10], -7.06%.
On to `Cc1nccn1C1CCCN(C(=O)COCC(F)(F)F)C1` (stereo not given), for which the Percent Effect in assay [1] was -0.686%; in [2], 2.56%; in [3] it was 10.1%; in [4], 0.845%; in assay [5] it was -2.05%; in [6], 0.597%. The Percent Effect in [7] is -3.59%; in [8], -3.35%; in assay [9], -1.21%; in assay [10] it was -1.66%.
In the case of `O=C(CN1CCCC(Cn2cncn2)C1)NCCOc1ccccc1` (stereo not given), the Percent Effect in assay [1] is 3.17%; in assay [2], -2.67%; in [3], 2.29%; in [4], -1.41%; in [5], 5.32%; in [6], 4.67%. The Percent Effect in assay [7] is 6.94%; in [8] it was 0.526%; in [9] it was 0%; in assay [10], -6.78%.
For `Cc1ccc(CC(=O)N2CCc3nnc(N(C)C)cc3C2)cn1`, the Percent Effect was 0.88% in assay [1]; 20.5% in [2]; -4.67% in [3]; -0.469% in [4]; 2.05% in assay [5]; 13.6% in [6]. Moreover, the Percent Effect is 16.2% in assay [7], 6.22% in assay [8], 10.8% in assay [9] and -4.95% in assay [10].
As for `Cc1noc(C2CCN(C(=O)CCNc3ncccn3)CC2)n1`, the Percent Effect in [1] was -0.897%; in assay [2] it was 12.8%; in assay [3] it was -14%; in assay [4], 5.92%; in assay [5], 0%; in assay [6], 9.98%. In addition, the Percent Effect in assay [7] was 14.8%; in [8] it was 6.22%; in [9] it was 22.9%; in assay [10] it was -4.88%.
As for `c1cnnc(N2CCCC(NCc3nnc(-c4ccco4)o3)C2)c1` (stereo not given), the Percent Effect in assay [1] is -0.0972%; in assay [2] it was 25.6%; in assay [3] it was -15.5%; in assay [4], 1.03%; in assay [5], -0.82%; in assay [6], 25.2%. Also, the Percent Effect in assay [7] is -0.0242%; in assay [8], 9.09%; in assay [9], 22.9%; in assay [10], -1.66%.
